# Results from PubChem BioAssay (NCI).
# The panel holds about 83,000 compounds, 20% with a hit somewhere; the sample as a whole holds those more often.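 The test compound was applied at a single concentration to cells in 96-well plates for 48 hours, and percent growth was recorded.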 Values without a mark were called inactive. Active and inactive are the calls of the source. Rule for the calls: active = growth percent below 10; inactive = the rest.
# Assays:
# Test in all cases: NCI-60 one-dose screen, 48 h (100 = growth as untreated, 0 = no growth, -100 = all killed)
# Details in all cases: 10 µM unless noted
# HCT-15 colon = test system: HCT-15 colon
# HT29 colon = test system: HT29 colon
# SNB-75 CNS = test system: SNB-75 CNS
# SNB-19 CNS = test system: SNB-19 CNS
# U251 CNS = test system: U251 CNS
# PC-3 prostate = test system: PC-3 prostate
# SK-MEL-5 melanoma = test system: SK-MEL-5 melanoma
# UACC-62 melanoma = test system: UACC-62 melanoma
# LOX IMVI melanoma = test system: LOX IMVI melanoma
# SK-MEL-28 melanoma = test system: SK-MEL-28 melanoma
# SK-MEL-2 melanoma = test system: SK-MEL-2 melanoma
# EKVX NSCLC = test system: EKVX NSCLC
# SN12C renal = test system: SN12C renal
# UO-31 renal = test system: UO-31 renal
# TK-10 renal = test system: TK-10 renal
# ACHN renal = test system: ACHN renal
# CAKI-1 renal = test system: CAKI-1 renal
# A498 renal = test system: A498 renal
# CCRF-CEM leukemia = test system: CCRF-CEM leukemia
# MOLT-4 leukemia = test system: MOLT-4 leukemia
SMILES,growth (HCT-15 colon),growth (HT29 colon),growth (SNB-75 CNS),growth (SNB-19 CNS),growth (U251 CNS),growth (PC-3 prostate),growth (SK-MEL-5 melanoma),growth (UACC-62 melanoma),growth (LOX IMVI melanoma),growth (SK-MEL-28 melanoma),growth (SK-MEL-2 melanoma),growth (EKVX NSCLC),growth (SN12C renal),growth (UO-31 renal),growth (TK-10 renal),growth (ACHN renal),growth (CAKI-1 renal),growth (A498 renal),growth (CCRF-CEM leukemia),growth (MOLT-4 leukemia)
C1CCC(N2CN3c4nonc4N4CN(C5CCCCC5)CN5c6nonc6N(C2)C3C45)CC1 (centres undefined),84.5%,105%,88.7%,102%,93.3%,87.9%,93.5%,88.7%,98.9%,101%,102%,82.4%,92.4%,71.9%,102%,103%,84.9%,92.9%,51%,–
Clc1ccc2nn3c4ccccc4c(OCCN4CCOCC4)nc3c2c1,89.8%,95.5%,76.8%,81.1%,84.5%,92.8%,83.7%,67.6%,84.2%,110%,112%,84.3%,87.9%,49.2%,84.8%,70.7%,50.4%,3.87% (active),96.2%,–
O=C(Nc1ccc(Oc2cccc(Cl)c2)c(Cl)c1)c1cccnn1,56.7%,89.9%,77.7%,89.5%,76.7%,57.2%,83.8%,74.7%,88.5%,99.4%,102%,87.3%,83.2%,64.9%,75%,97.9%,80.8%,87.4%,84%,80.1%
O=C1/C(=C/c2c[nH]c(=O)[nH]c2=O)SC(=S)N1Cc1ccccc1,104%,101%,80.1%,95.2%,97.7%,98.9%,100%,91.5%,99.8%,103%,103%,74.6%,95.5%,75.8%,102%,102%,93.6%,99.9%,104%,–
COc1ccc(C2C3=C(COC3=O)N(CCO)c3cc4c(cc32)OCO4)cc1OC (centres undefined),77%,39.9%,71%,88.1%,97.9%,58.3%,67.9%,71.8%,77.2%,89%,93.2%,96.1%,94.8%,95.9%,105%,101%,98.4%,79%,65.2%,–
CNC(=O)c1cc(Oc2ccc3c(c2)sc2nc(-c4ccc(Cl)c(C(F)(F)F)c4)cn23)ccn1,65%,56%,81.4%,77.2%,71.9%,45.3%,18.8%,60.6%,50%,80.1%,59.4%,46.7%,64.4%,58.8%,48.3%,62.9%,74.1%,50.6%,47.4%,–
O=C(Nc1ccccc1O)c1ccc(CNc2ccnc(C(F)(F)F)c2)cc1,67.5%,75.8%,55.9%,68%,60.3%,57.7%,38.1%,32.8%,52.7%,69.9%,52.4%,52.7%,48.8%,29.2%,96.2%,43%,29.6%,66.4%,-8.29% (active),9.24% (active)
CS(=O)(=O)Nc1cc(-c2ccc3ncnc(Nc4ccc(OCc5ccccn5)c(Cl)c4)c3c2)cnc1Cl,25.1%,-5.91% (active),-10.8% (active),24%,-27.1% (active),13.4%,-80.8% (active),4.79% (active),-19.6% (active),8.34% (active),-65% (active),3.3% (active),20%,0.194% (active),-19.8% (active),23.7%,29.2%,-61% (active),-2.25% (active),–
O=S(=O)(Nc1cc(Sc2nc3ccccc3s2)c(O)c2ccccc12)c1ccc2ccccc2c1,97.5%,115%,88.2%,106%,86.6%,77.3%,74.5%,99.1%,60.1%,116%,95.8%,101%,90.6%,70.2%,123%,97.6%,101%,96.9%,67.7%,–
C=CC(CC(c1ccccc1)(c1ccccc1)c1ccccc1)N(CC)CC (centres undefined),41.4%,16.2%,68.1%,98.3%,62%,44.9%,13.5%,44.2%,71.6%,61.6%,93.7%,75.7%,71.4%,43.2%,73.6%,85.8%,65.6%,66.3%,53.5%,–
C#CCOc1cccc(Nc2ncnc3cc(NC(=O)CCl)ccc23)c1,-53.5% (active),-78.9% (active),-49.9% (active),-88% (active),-78.9% (active),-83.8% (active),-93.8% (active),-73.9% (active),-67.3% (active),-30.6% (active),-55.3% (active),-49.1% (active),-83.5% (active),-88.7% (active),-85% (active),-84.1% (active),-57.7% (active),-25.6% (active),-46.9% (active),–
c1cc(OCCN2CCCCC2)ccc1CNc1ccc2nc(CCC3CCCCC3)[nH]c2c1,-13.9% (active),8.7% (active),68.1%,62%,-11.8% (active),44.9%,-99.4% (active),53.5%,-82% (active),-86.6% (active),-11.3% (active),75.8%,64.4%,-30.4% (active),80.1%,45.4%,-28.5% (active),10.5%,5.76% (active),7.66% (active)
Cc1cc2oc(/C=C/c3ccccc3)cc(=O)c2c(C)c1Cl,95.7%,107%,116%,89.8%,94.3%,96.7%,96%,90.5%,109%,94.6%,103%,101%,99.1%,94.4%,91.6%,110%,84.6%,142%,99.2%,–
COC12C=C/C(=C(/C(=O)OCc3cncnc3)C(=O)CCCCCCCCC3(OC)C=C/C(=C(/C(=O)OCc4cncnc4)C(=O)CCCCCCCC1)O3)O2,-49.1% (active),1.94% (active),22.4%,10.9%,-36.5% (active),-55.1% (active),-79.9% (active),-56.9% (active),-61.8% (active),-45% (active),-13.1% (active),-20.5% (active),-34.7% (active),-73.6% (active),-23.6% (active),-93.7% (active),-43.5% (active),-94.1% (active),-18.2% (active),-13.4% (active)
COC(=O)c1ccc2cc(OC)c(OC)cc2c1,100%,90.7%,97.8%,99.5%,95.7%,92.1%,108%,104%,109%,102%,134%,84.8%,104%,100%,103%,106%,91.6%,75.4%,91%,–
COc1cc(Cc2cc(OC)c(O)c(OC)c2)cc(OC)c1O,60.9%,110%,82.2%,102%,102%,80.2%,101%,94.9%,80.7%,82.4%,76.6%,110%,97.7%,120%,107%,106%,73.9%,88.6%,59.9%,74.9%
